The source made the active and inactive calls.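 How the source made its calls, unless noted: active means GFP response above 150% of the DMSO level; inconclusive means fewer than 70 events counted for a yeast strain; inactive means the rest.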

One assay can be described thus: TOR pathway reporter MEP2-GFP, retest of hits – S. cerevisiae, flow cytometry GFP, cherry picks, confirmation (AID 2272;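 active means GFP response above 150% of the DMSO control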;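 further: ratio of well signal to plate DMSO mean so 100% equals DMSO level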). To be noted: S. cerevisiae MEP2-GFP strain, 3 h, at 10 µM, active compounds read high.
`Cc1ccc(/C=C/C(=O)c2ccc([N+](=O)[O-])o2)cc1`: the GFP response vs DMSO is 114% (inactive).

For the compound `CCCN1CCc2c(sc(NC(=S)NC(=O)c3ccccc3)c2C#N)C1`, the GFP response vs DMSO was 187% (active).

As to `O=C(CN1CCN(Cc2ccccc2Cl)C1=O)NC1CCCCCCC1`, the GFP response vs DMSO was 100% (inactive).

`O=c1oc(/C=C/c2ccc([N+](=O)[O-])s2)nc2ccccc12`: the GFP response vs DMSO was 267% (active).

For `COc1ccccc1Oc1ccc(S(=O)(=O)N2CCCC2)cc1`, the GFP response vs DMSO was 95.7% (inactive).

As to `COc1ccc(C(=O)Nc2c(N)nc[nH]c2=O)cc1`, the GFP response vs DMSO was 105% (inactive).

With `Cc1[nH]n(-c2ncc(-c3ccccc3)s2)c(=O)c1C(c1ccc(Cl)cc1)C(C#N)C#N` (stereo not given), the GFP response vs DMSO is 106% (inactive).

On to `COc1ccc(-c2cc3cc(C(=O)O)ccn3c2C(=O)c2ccccc2)cc1`, for which the GFP response vs DMSO is 105% (inactive).

`CCOC(=O)c1ccc(NC(=O)CCc2nc(-c3ccc(Cl)cc3)no2)cc1`: the GFP response vs DMSO is 98.3% (inactive).

For `CS(=O)(=O)N1N=C(c2ccco2)CC1c1ccc(Br)cc1` (stereo not given), the GFP response vs DMSO was 100% (inactive).

On to `O=C(O)c1ccc2c3c(ncnc13)-c1ccccc1C2=O`, for which the GFP response vs DMSO is 135% (inactive).

As for `CCN(CC)C(=O)c1ccc2c3c(cccc13)C(=O)N(CCc1ccc(OC)c(OC)c1)C2=O`, the GFP response vs DMSO was 99.5% (inactive).

Turning to `Oc1cccc(/C=N/c2c(-c3ccco3)nc3ccccn23)c1`, the GFP response vs DMSO is 97.5% (inactive).

Regarding `O=C(Nc1nccs1)C(c1ccccc1)N1CCCCC1` (stereo not given), the GFP response vs DMSO is 103% (inactive).

As for `CCN1/C(=C/c2ccc3cc(C)ccc3[n+]2CC)Sc2ccc3sccc3c21`, the GFP response vs DMSO was 244% (active).

Turning to `COCCCN(C(=O)c1ccco1)c1nc(-c2cc(OC)ccc2OC)cs1`, the GFP response vs DMSO is 112% (inactive).

Take `O=C1[C@@H]2C3C=CC(O3)[C@@H]2C(=O)N1c1ccccc1`: the GFP response vs DMSO was 101% (inactive).

Consider `CCOC(=O)C1CCCN(c2nc3c(C)cccn3c(=O)c2/C=C(\C#N)C(=O)NCc2ccco2)C1` (stereo not given), for which the GFP response vs DMSO was 114% (inactive).

On to `CCOC(=O)/C=C1\SCC(=O)N1Cc1nnc(-c2ccccc2Br)o1`, for which the GFP response vs DMSO was 100% (inactive).

Regarding `O=C(Nc1c2c(nn1-c1ccccc1)CS(=O)C2)c1ccco1` (stereo not given), the GFP response vs DMSO is 99.3% (inactive).

Consider `CCn1c(=O)c(C(=O)NCCc2ccccc2)c(O)c2ccccc21`, for which the GFP response vs DMSO was 103% (inactive).

Turning to `CN1CCN(C(c2ccc(C(F)(F)F)cc2)c2ccc3cccnc3c2O)CC1` (stereo not given), the GFP response vs DMSO was 109% (inactive).

Take `COc1ccc(C2N(c3ccc(Cl)cc3)N=C(C(C)=O)N(C)N2C(C)=O)cc1` (stereo not given): the GFP response vs DMSO was 101% (inactive).

For `COC(=O)CCS(=O)(=O)c1nc(-c2ccccc2)cc(C(F)(F)F)n1`, the GFP response vs DMSO was 136% (inactive).

As to `CCc1ccc(OCC(=O)NNC(=S)NC(=O)C2CC2)c(Br)c1`, the GFP response vs DMSO was 126% (inactive).

With `Cc1cccc(Cn2cc(/C=C/[N+](=O)[O-])c3ccccc32)c1`, the GFP response vs DMSO is 103% (inactive).

Take `CCc1ccc2c(c1)C1(NN=C(c3cccc4ccccc34)S1)C(=O)N2` (stereo not given): the GFP response vs DMSO was 97.2% (inactive).

For `N#C/C(=C\c1c(N2CCCCCC2)nc2ccccn2c1=O)C(=O)NCc1ccco1`, the GFP response vs DMSO is 98.3% (inactive).

As to `CCOC(=O)C(=CNNc1ccccc1)C(=O)OCC`, the GFP response vs DMSO is 113% (inactive).

As to `O=C(O)Cn1cc(/C=C/[N+](=O)[O-])c2ccccc21`, the GFP response vs DMSO was 100% (inactive).

On to `N#C/C(C(=O)Nc1ccc(Cl)cc1)=C(/S)Nc1ccccc1`, for which the GFP response vs DMSO was 101% (inactive).

Regarding `CCCc1[nH]nc2c1C(c1ccc(OC)c(Cn3nnc4ccccc43)c1)C(C#N)=C(N)O2` (stereo not given), the GFP response vs DMSO was 100% (inactive).

Consider `COc1ccc(-c2csc(Nc3ncccc3C)n2)cc1`, for which the GFP response vs DMSO was 98.3% (inactive).

With `Cc1ccccc1C(=O)NNC(=S)NC(=O)c1ccc(Cl)cc1Cl`, the GFP response vs DMSO is 118% (inactive).

In the case of `O=C(NC(c1ccccc1)C(Cl)Cl)c1ccccc1` (stereo not given), the GFP response vs DMSO is 128% (inactive).

Consider `Cc1ccc2nc(Cl)c3nnnn3c2c1`, for which the GFP response vs DMSO was 152% (inactive).

For the compound `CN1C(=O)c2cccc3c(Cl)ccc(c23)C1=O`, the GFP response vs DMSO is 105% (inactive).

In the case of `Cc1nc2c(-c3ccc(F)cc3)cnn2c(N)c1-c1ccccc1`, the GFP response vs DMSO was 103% (inactive).

Regarding `COc1ccc(C2CC(c3c(-c4ccccc4)c4cc(Cl)ccc4[nH]c3=O)=NN2S(C)(=O)=O)cc1` (stereo not given), the GFP response vs DMSO is 100% (inactive).

As for `O=C(N/N=C\c1ccc(F)cc1)c1cc(OCC(F)(F)F)ccc1OCC(F)(F)F`, the GFP response vs DMSO was 102% (inactive).

A short description of another assay: yeast AGP1-GFP fluorescence change, single-dose – cell-based, flow cytometry, S. cerevisiae, cherry picks, confirmation (AID 2273).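 Further: median GFP channel fluorescence over the whole cell population gate.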 To be noted: S. cerevisiae AGP1-GFP strain, 3 h, at 10 µM.
Take `Cc1ccc(/C=C/C(=O)c2ccc([N+](=O)[O-])o2)cc1`: the GFP response, % of DMSO is 107% (inactive).

Take `CCCN1CCc2c(sc(NC(=S)NC(=O)c3ccccc3)c2C#N)C1`: the GFP response, % of DMSO is 102% (inactive).

Turning to `O=C(CN1CCN(Cc2ccccc2Cl)C1=O)NC1CCCCCCC1`, the GFP response, % of DMSO was 99.7% (inactive).

As for `O=c1oc(/C=C/c2ccc([N+](=O)[O-])s2)nc2ccccc12`, the GFP response, % of DMSO was 107% (inactive).

`COc1ccccc1Oc1ccc(S(=O)(=O)N2CCCC2)cc1`: the GFP response, % of DMSO is 93.5% (inactive).

As to `COc1ccc(C(=O)Nc2c(N)nc[nH]c2=O)cc1`, the GFP response, % of DMSO is 103% (inactive).

Take `Cc1[nH]n(-c2ncc(-c3ccccc3)s2)c(=O)c1C(c1ccc(Cl)cc1)C(C#N)C#N` (stereo not given): the GFP response, % of DMSO was 100% (inactive).

For `COc1ccc(-c2cc3cc(C(=O)O)ccn3c2C(=O)c2ccccc2)cc1`, the GFP response, % of DMSO was 98.3% (inactive).

Regarding `CCOC(=O)c1ccc(NC(=O)CCc2nc(-c3ccc(Cl)cc3)no2)cc1`, the GFP response, % of DMSO is 95.4% (inactive).

In the case of `CS(=O)(=O)N1N=C(c2ccco2)CC1c1ccc(Br)cc1` (stereo not given), the GFP response, % of DMSO was 96.8% (inactive).

Take `O=C(O)c1ccc2c3c(ncnc13)-c1ccccc1C2=O`: the GFP response, % of DMSO was 105% (inactive).

As for `CCN(CC)C(=O)c1ccc2c3c(cccc13)C(=O)N(CCc1ccc(OC)c(OC)c1)C2=O`, the GFP response, % of DMSO was 95.2% (inactive).

For `Oc1cccc(/C=N/c2c(-c3ccco3)nc3ccccn23)c1`, the GFP response, % of DMSO is 97.1% (inactive).

In the case of `O=C(Nc1nccs1)C(c1ccccc1)N1CCCCC1` (stereo not given), the GFP response, % of DMSO is 101% (inactive).

On to `CCN1/C(=C/c2ccc3cc(C)ccc3[n+]2CC)Sc2ccc3sccc3c21`, for which the GFP response, % of DMSO was 118% (inactive).

`COCCCN(C(=O)c1ccco1)c1nc(-c2cc(OC)ccc2OC)cs1`: the GFP response, % of DMSO is 98.4% (inactive).

Turning to `O=C1[C@@H]2C3C=CC(O3)[C@@H]2C(=O)N1c1ccccc1`, the GFP response, % of DMSO was 107% (inactive).

On to `CCOC(=O)C1CCCN(c2nc3c(C)cccn3c(=O)c2/C=C(\C#N)C(=O)NCc2ccco2)C1` (stereo not given), for which the GFP response, % of DMSO is 95.2% (inactive).

Take `CCOC(=O)/C=C1\SCC(=O)N1Cc1nnc(-c2ccccc2Br)o1`: the GFP response, % of DMSO was 100% (inactive).

Take `O=C(Nc1c2c(nn1-c1ccccc1)CS(=O)C2)c1ccco1` (stereo not given): the GFP response, % of DMSO was 100% (inactive).

`CCn1c(=O)c(C(=O)NCCc2ccccc2)c(O)c2ccccc21`: the GFP response, % of DMSO is 108% (inactive).

Regarding `CN1CCN(C(c2ccc(C(F)(F)F)cc2)c2ccc3cccnc3c2O)CC1` (stereo not given), the GFP response, % of DMSO was 87.4% (inactive).

For `COc1ccc(C2N(c3ccc(Cl)cc3)N=C(C(C)=O)N(C)N2C(C)=O)cc1` (stereo not given), the GFP response, % of DMSO was 101% (inactive).

As for `COC(=O)CCS(=O)(=O)c1nc(-c2ccccc2)cc(C(F)(F)F)n1`, the GFP response, % of DMSO was 130% (inactive).

With `CCc1ccc(OCC(=O)NNC(=S)NC(=O)C2CC2)c(Br)c1`, the GFP response, % of DMSO was 90.5% (inactive).

In the case of `Cc1cccc(Cn2cc(/C=C/[N+](=O)[O-])c3ccccc32)c1`, the GFP response, % of DMSO was 101% (inactive).

Take `CCc1ccc2c(c1)C1(NN=C(c3cccc4ccccc34)S1)C(=O)N2` (stereo not given): the GFP response, % of DMSO is 102% (inactive).

Consider `N#C/C(=C\c1c(N2CCCCCC2)nc2ccccn2c1=O)C(=O)NCc1ccco1`, for which the GFP response, % of DMSO was 95.6% (inactive).

In the case of `CCOC(=O)C(=CNNc1ccccc1)C(=O)OCC`, the GFP response, % of DMSO was 102% (inactive).

Turning to `O=C(O)Cn1cc(/C=C/[N+](=O)[O-])c2ccccc21`, the GFP response, % of DMSO is 93.9% (inactive).

For `N#C/C(C(=O)Nc1ccc(Cl)cc1)=C(/S)Nc1ccccc1`, the GFP response, % of DMSO was 100% (inactive).

With `CCCc1[nH]nc2c1C(c1ccc(OC)c(Cn3nnc4ccccc43)c1)C(C#N)=C(N)O2` (stereo not given), the GFP response, % of DMSO is 103% (inactive).

Regarding `COc1ccc(-c2csc(Nc3ncccc3C)n2)cc1`, the GFP response, % of DMSO was 88.6% (inactive).

As to `Cc1ccccc1C(=O)NNC(=S)NC(=O)c1ccc(Cl)cc1Cl`, the GFP response, % of DMSO is 97.1% (inactive).

Turning to `O=C(NC(c1ccccc1)C(Cl)Cl)c1ccccc1` (stereo not given), the GFP response, % of DMSO is 125% (inactive).

Take `Cc1ccc2nc(Cl)c3nnnn3c2c1`: the GFP response, % of DMSO is 109% (inactive).

On to `CN1C(=O)c2cccc3c(Cl)ccc(c23)C1=O`, for which the GFP response, % of DMSO was 92.4% (inactive).

With `Cc1nc2c(-c3ccc(F)cc3)cnn2c(N)c1-c1ccccc1`, the GFP response, % of DMSO was 96.7% (inactive).

In the case of `COc1ccc(C2CC(c3c(-c4ccccc4)c4cc(Cl)ccc4[nH]c3=O)=NN2S(C)(=O)=O)cc1` (stereo not given), the GFP response, % of DMSO is 99.9% (inactive).

`O=C(N/N=C\c1ccc(F)cc1)c1cc(OCC(F)(F)F)ccc1OCC(F)(F)F`: the GFP response, % of DMSO is 105% (inactive).

The values are drawn from PubChem BioAssay.
